Over roughly 33,000 sequences, “E-score (-0.5 to 0.5)” has its median near -0.054; the highest 2% begin near 0.39. Only a selection was taken, and the highest values are over-represented in it overall.
Target: Ylr278c (UniProt Q05854)
Experiment: PBM E-score (8-mer binding enrichment) (E-score (-0.5 to 0.5)); higher = stronger / more preferred TF binding
Conditions: protein concentration: 200 nM; construct: GST-DNA-binding domain
Method in brief: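 PURExpress in vitro transcription/translation supplied GST-tagged yeast transcription factors, either full-length or DNA-binding domain. Applied at about 100-200 nM to universal all-10-mer Agilent arrays double-stranded by primer extension, the bound protein was detected with fluorescent anti-GST. E-scores, modified Wilcoxon-Mann-Whitney statistics, were given by the Universal PBM Analysis Suite to ungapped eight-base words pooled with their reverse complements after masliner normalisation.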

Chain of UniProt Q05854 (Q05854 whole entry): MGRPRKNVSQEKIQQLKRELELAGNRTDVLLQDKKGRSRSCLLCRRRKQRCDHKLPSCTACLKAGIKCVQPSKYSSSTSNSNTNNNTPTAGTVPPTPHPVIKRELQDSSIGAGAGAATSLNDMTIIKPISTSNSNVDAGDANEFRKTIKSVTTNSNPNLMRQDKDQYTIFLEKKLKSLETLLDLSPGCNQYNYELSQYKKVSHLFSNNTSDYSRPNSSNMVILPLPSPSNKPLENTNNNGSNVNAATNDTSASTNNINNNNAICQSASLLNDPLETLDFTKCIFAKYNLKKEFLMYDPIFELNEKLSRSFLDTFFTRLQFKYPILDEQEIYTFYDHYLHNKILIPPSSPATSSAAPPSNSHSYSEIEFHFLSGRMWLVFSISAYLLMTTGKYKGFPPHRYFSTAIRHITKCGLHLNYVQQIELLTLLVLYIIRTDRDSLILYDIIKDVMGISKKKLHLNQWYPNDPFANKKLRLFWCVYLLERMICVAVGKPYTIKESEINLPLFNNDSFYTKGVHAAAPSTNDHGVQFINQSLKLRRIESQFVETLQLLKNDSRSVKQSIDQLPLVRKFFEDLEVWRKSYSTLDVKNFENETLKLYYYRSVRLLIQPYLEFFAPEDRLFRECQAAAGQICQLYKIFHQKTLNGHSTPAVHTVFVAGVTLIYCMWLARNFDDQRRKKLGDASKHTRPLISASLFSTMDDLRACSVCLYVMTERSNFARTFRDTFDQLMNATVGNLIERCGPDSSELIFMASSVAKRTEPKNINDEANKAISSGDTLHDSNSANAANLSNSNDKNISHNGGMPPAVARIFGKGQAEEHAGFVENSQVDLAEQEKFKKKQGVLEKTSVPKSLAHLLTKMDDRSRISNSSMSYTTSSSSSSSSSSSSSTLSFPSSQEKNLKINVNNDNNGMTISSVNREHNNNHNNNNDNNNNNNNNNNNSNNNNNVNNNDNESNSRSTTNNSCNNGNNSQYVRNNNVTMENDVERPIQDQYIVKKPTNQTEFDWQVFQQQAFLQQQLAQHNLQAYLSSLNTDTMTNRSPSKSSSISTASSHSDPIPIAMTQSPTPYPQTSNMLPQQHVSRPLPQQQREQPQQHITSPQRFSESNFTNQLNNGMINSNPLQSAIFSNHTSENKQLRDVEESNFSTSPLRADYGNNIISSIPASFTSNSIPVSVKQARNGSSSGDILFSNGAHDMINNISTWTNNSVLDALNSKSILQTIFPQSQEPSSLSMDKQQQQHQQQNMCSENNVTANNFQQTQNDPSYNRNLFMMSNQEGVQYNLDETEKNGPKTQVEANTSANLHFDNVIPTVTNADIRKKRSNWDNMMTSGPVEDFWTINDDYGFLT

Sequence	PBM E-score
CGCAATTA	0.23
CATTCCGA	0.391
AAGCCGGA	0.417
CCGGGAAA	0.354
ACCTAGAG	-0.141
TAGAGGAA	-0.211
AAAGTCCA	-0.0593
AACCCCGT	0.381
ACCTAAGC	0.0293
TCCTCCCA	0.0879
ATCAGAGC	-0.0306
AGTCAGCG	0.0403
CCAGCATC	-0.0271
GCTCCCGA	0.0641
GGGCATTA	-0.0729
AGGAGCGC	-0.0703
CCCTCAGC	-0.0523
GCCGATGA	0.298
ACCCGCCG	0.307
CTCGTTCC	0.165
CACCCCGG	0.314
ACTGTGGC	-0.32
ACCGCCGG	0.403
CCGGGGTA	0.408
AGAAGTCA	-0.0826
GTCCGGCA	0.41

Sequence	PBM E-score
ATCGCGTC	-0.0429
GTGTGGTA	-0.165
GTCGGAGA	0.444
TAATCGGA	0.417
CTGCGGCC	0.2
CACCGGGA	0.352
ACCACGGA	0.341
CGGACCAC	0.293
CACCGGAA	0.427
CTCACCTC	-0.0994
GTCACCCA	-0.109
AATCCACA	-0.0935
GGGAGTAA	0.0663
ACTCATCC	-0.0863
AATCTATG	-0.0536
CAAGCAGG	0.00606
GGAAGTAC	0.253
ACCCGGGA	0.307
ACCTCATG	-0.349
CTCCGCCC	0.457
GTACCGCA	0.164
ATTCCTGC	0.0732
CGAACTCA	-0.0578
CGAGTACA	0.0348
ACTCCTCA	-0.21
GTAGAAGA	-0.177

Sequence	PBM E-score
AAGCGGAG	0.355
GGGTCCGA	0.366
GCAAGTGC	-0.274
ATGGAGCG	-0.0671
GGGAACAA	0.0828
GGGACATA	0.0665
AACTCCAT	0.214
AATTGCAC	-0.054
GGTGCTAC	-0.0466
TGCGGAAA	0.334
CGACCCCG	0.247
ACGGAATA	0.357
AATGCGAG	0.00781
AGGTTCAG	0.0375
ATTCGGCC	0.284
GTCCGATA	0.414
CCTATCCG	0.114
ATTTAAAA	0.114
GCGGATCC	0.271
GACCCGGA	0.391
CTCGGATA	0.215
GTTTAGGA	-0.122
AGGGCTAA	-0.0787
CCCTCCGG	0.388
AACTCGGA	0.392
CCTGTCCC	-0.128

Sequence	PBM E-score
AGACGGAT	0.176
AGCGCGGA	0.325
AATCGGGA	0.231
CCCGGAAC	0.4
GAAACTGC	0.176
AGTCCGCC	0.424
GCCCGGAC	0.406
CCGACGGA	0.425
ACACTCCT	-0.0208
CGGGTAAA	0.156
CGGAGTCC	0.464
AATTCAGG	0.127
ACCCGGTG	0.277
GCGATATA	0.00114
AGCGTCTG	-0.136
AATTTTCC	0.358
AGCGCGTA	-0.109
AGAACCGG	0.345
CGGAGTGC	0.438
ATACGCTC	0.00427
ATCCGATC	0.37
TAGCATAA	-0.111
CATCGGCA	0.284
